Source: PubChem BioAssay (Sanford-Burnham Center for Chemical Genomics)
CYP2C19 act = cytochrome P450 2C19 (human) activation. P33261. recombinant CYP2C19, luciferin-H EGE luminescence; active compounds read high; 0 = fully inhibited enzyme, 1 = untreated enzyme. activation factor at 5 µM. 96,000 tested, under 10 active;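 active means activation factor of at least 2 at 5 µM in the primary screen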;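 further: 0 = wells with 2.5 mM tranylcypromine and 1 = vehicle-only wells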
Target sequence (P33261 whole entry, looked up): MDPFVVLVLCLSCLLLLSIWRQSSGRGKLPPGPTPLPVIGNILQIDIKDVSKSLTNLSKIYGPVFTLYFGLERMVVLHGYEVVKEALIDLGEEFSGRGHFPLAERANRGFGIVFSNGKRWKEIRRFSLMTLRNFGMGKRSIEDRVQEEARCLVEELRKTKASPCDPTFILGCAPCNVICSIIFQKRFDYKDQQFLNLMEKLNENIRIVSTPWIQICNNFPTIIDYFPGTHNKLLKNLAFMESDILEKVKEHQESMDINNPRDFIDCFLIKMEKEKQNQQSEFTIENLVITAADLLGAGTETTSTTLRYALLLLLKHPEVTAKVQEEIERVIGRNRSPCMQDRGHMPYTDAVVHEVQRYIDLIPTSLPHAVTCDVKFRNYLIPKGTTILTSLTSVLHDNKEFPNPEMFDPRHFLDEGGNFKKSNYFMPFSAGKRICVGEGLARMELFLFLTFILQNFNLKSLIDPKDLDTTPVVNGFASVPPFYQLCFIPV
Mac1 fbg inh = CD11b/CD18-fibrinogen binding inhibition | P05107+P11215 | K562 CD11b/CD18 adhesion to fibrinogen, ATPlite luminescence; Mn2+ added to activate the integrin | inhibition, % at 10 µM | 93,000 tested, 0.54% active;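 active means primary inhibition of 50% or more at 10 µM, then 40% or more on retest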
Mac1 fbg enh = increases human CD11b/CD18 adhesion to fibrinogen; P05107+P11215; K562 CD11b/CD18 adhesion to fibrinogen, ATPlite luminescence; activation, % at 10 µM; 93,000 tested, 0.07% active; AID 1499;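 active means 10 µM primary screen giving 50% or more activity, confirmed by 40% or more on retest at that dose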
CYP2C9 act = activators of human CYP2C9. recombinant CYP2C9, luciferin-H conversion, luminescence; active compounds read high; factor 1 = untreated enzyme, 0 = blocked. activation factor at 5 µM. 96,000 tested, 1.4% active;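 active means activation factor of 2 or more for CYP2C9 at a 5 µM dose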;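 further: 0 = sulfaphenazole-blocked wells and 1 = vehicle-only wells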
CYP2C19 inhib = blocks human cytochrome P450 2C19; P33261; CYP2C19 Supersomes, luciferin-H EGE luminescence, 30 min; inhibition, % at 5 µM; 96,000 tested, 21% active;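 active means CYP2C19 inhibition above a set limit at 5 µM in the primary screen, cut at about 50% in these data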;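 further: plate controls were negative control wells for no effect and 2.5 mM tranylcypromine positive control for full effect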
CYP2C9 inh = inhibitors of human CYP2C9; P11712; CYP2C9 Supersomes, luciferin-H conversion, luminescence; inhibition, % at 5 µM; 96,000 tested, 20% active;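 active means blocking of liver enzyme CYP2C9 beyond about 50% at 5 µM, limit read from the data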
* marks the source's active call; other numbers are inactive results; · = no result shown. Hits are enriched below; roughly 28% of the tested compounds scored in any of these assays.

SMILES	CYP2C19 act	Mac1 fbg inh	Mac1 fbg enh	CYP2C9 act	CYP2C19 inhib	CYP2C9 inh
CCOC(=O)COc1cccc2c(=O)n(CC(=O)N3CCCc4ccccc43)ccc12	0.9	-8.1	3.6	1	8.0	1.3
Cc1nnc(SCC(=O)N2CCN(Cc3ccccc3)CC2)s1	0.1	-2.6	-3.1	0.8	89.4*	19.3
CCS(=O)(=O)N1CCC(C(=O)NCCCN2CCCC2)CC1	1.2	·	·	1.2	-20.5	-18.8
CCn1c(SCC(=O)Nc2ccccc2C(=O)OC)nnc1-c1ccoc1C	0.1	-15.0	-5.8	0.8	94.5*	19.6
CCOc1ccc(NC(=O)CCN2CCN(S(=O)(=O)c3cc(Cl)ccc3OC)CC2)cc1	0	-18.5	0.5	0.3	96.4*	67.6*
COc1ccc(-n2nc(C(=O)NCC(=O)NCC3CCCO3)c3ccccc3c2=O)cc1 (stereo not drawn)	0.7	-25.6	0.0	0.4	25.9	63.4*
COC(=O)CSc1n[nH]c(-c2ccncc2)n1	0.4	-2.6	-2.8	0.4	61.2*	64.9*
OC(Cn1ccnc1)c1ccc(Cl)cc1Cl (stereo not drawn)	0	1.6	4.5	0.1	98.9*	94.8*
CCCCCc1nc2sc3c(c2c(=O)n1NC(=O)c1ccc([N+](=O)[O-])cc1)CC(C)(C)OC3	·	94.5	-6.2	·	·	·
O=C1N(Cc2ccccc2)CCCC12CCCN(Cc1ccccc1)C2=O	0.7	-12.5	3.4	1	34.7	-4.1
CC1(C(=O)NC2CCCCCCC2)CC1(Cl)Cl (stereo not drawn)	0.7	0.6	4.7	0.9	26.8	7.7
Cn1cc(Br)c(C(=O)NC2CCCCC2)n1	0.7	-4.8	-2.0	1.3	25.8	-28.5
CCn1cc(CNC(=O)c2cc(-c3ccccc3OC)nc3ccccc23)c(C)n1	0.9	-4.1	-3.3	0.7	9.1	31.7
CCOc1ccc(CC(=O)Nc2c(C(=O)Nc3ccccc3)oc3ccccc23)cc1OCC	0.5	2.0	1.3	0.6	47.9	39.7
CC(C)NC(=O)c1ccc(-c2ccc(Cl)c(C(F)(F)F)c2)o1	1	-13.3	-0.9	1	2.7	-4.7
CC(C)NC(=O)NC(=O)CSc1ccccc1F	·	1.2	2.9	·	·	·
COc1ccc(S(=O)(=O)N(C)c2ccc(C(=O)N3CCOCC3)cc2)cc1	0.9	-16.7	1.6	0.9	8.0	8.0
CCc1cccc(C)c1NC(=O)CSc1nc2ccccc2n1CC(=O)N(C)C	0.5	1.2	1.7	0.9	53.7*	8.2
Cn1nc(C(=O)N2CCN(S(=O)(=O)c3ccccc3)CC2)c2ccccc2c1=O	1.1	1.5	-5.2	1	-6.2	1.8
CCOc1cc(S(=O)(=O)n2nc(C)cc2C)ccc1F	0.3	·	·	0.8	72.6*	16.0
CCN(CC)S(=O)(=O)c1cc(C(=O)NC2CCCCC2)ccc1C	0.6	5.7	-1.3	0.4	42.8	64.9*
CC(C)(C)OC(=O)N1CCOCCOCCN(C(=O)OC(C)(C)C)CCOCC1	0.5	14.5	-2.9	0.6	47.8	39.4
COc1cccc(-c2nnc(SCC(=O)OC(C)C)n2Cc2ccco2)c1	0.2	4.1	5.2	0.1	80.0*	85.2*
COc1ccc(C(=O)NCCc2c[nH]c3ccccc23)cc1S(=O)(=O)N1CCOCC1	0.8	-9.5	-4.6	0.4	19.4	60.6*
CCN(CC)CCCN1C(=O)c2oc3ccccc3c(=O)c2C1c1cc(OC)ccc1OC (stereo not drawn)	1.1	-16.4	-2.6	1.1	-12.6	-8.3
SMILES	CYP2C19 act	Mac1 fbg inh	Mac1 fbg enh	CYP2C9 act	CYP2C19 inhib	CYP2C9 inh
Cc1ccc(Cn2c3ccccc3c3cn[nH]c(=O)c32)cc1	1	33.6	-1.9	0.8	-0.9	18.2
CC(C)c1nc(SCC(=O)Nc2nc3c(s2)CCCC3)c2ccccc2n1	0.8	56.6	-2.7	1	20.2	-2.1
O=C(NNC1=C(C(=O)C(F)(F)F)CCC1)c1ccccc1O	0.7	-25.3	-5.3	0.2	25.6	84.6*
CCOC(=O)N1CCC(c2nc3ccccc3[nH]2)CC1	1	2.6	-1.8	0.8	4.8	21.2
CCCCc1cc(=O)oc2cc(C)cc(OC(C)C(=O)O)c12 (stereo not drawn)	1	·	·	0.8	-1.4	21.9
COc1ccc(NC(=O)Nc2cc(C)ccc2OC)cc1	0.1	-40.0	-0.9	0.6	94.9*	38.6
COC(=O)[C@H](C)NC(=O)/C=C/c1ccc(OC)cc1	·	-8.3	-0.3	·	·	·
COC(=O)CC1Oc2ccccc2N(Cc2ccccc2)C1=O (stereo not drawn)	0.1	-4.2	-0.7	0.5	89.5*	54.7*
Cc1nc(NC(=O)c2ccccc2)sc1-c1csc(NCc2ccccc2)n1	0.5	0.2	0.2	0.3	51.1*	65.6*
CCc1ccc(C2N(c3ccc(OC)cc3)C(=O)C3CCCN32)cc1 (stereo not drawn)	0.7	11.9	5.0	0.2	32.8	76.4*
CCC(c1nnc(SCC(=O)NC23CC4CC(CC(C4)C2)C3)o1)N(C)C (stereo not drawn)	0.9	-0.5	-2.2	1	7.9	3.7
CCn1c(CNc2ccc(C(=O)O)cc2)nc2ccccc21	0.9	31.1	-2.9	1	5.0	0.3
CCN(CC)CCCN(Cc1cc2cc3c(cc2[nH]c1=O)OCO3)C(=O)Nc1ccccc1OC	0.9	-10.4	-1.9	1	9.7	0.4
CCCCC(NC(=O)c1ccc(Cl)cc1)C(=O)O (stereo not drawn)	1.1	-11.2	-1.3	0.7	-6.1	30.2
O=C(OCn1ncc(Br)c(Br)c1=O)c1ccccc1Cl	0.4	10.7	0.1	1	56.6*	1.5
O=C(Cn1cc2c(n1)CCCC2)Nc1ccccc1Cl	0.9	-1.1	10.2	0.8	11.5	18.8
COc1ccc(-c2nnc(SCc3ccccc3F)o2)cc1	0.7	8.2	-5.2	0.9	30.0	5.1
O=C1c2ccccc2C(=O)N1CCc1nc(-c2ccc(Cl)cc2)no1	0.8	-6.5	-2.0	0.7	22.3	29.4
O=C(O)C1CCCN(S(=O)(=O)c2ccc(Br)cc2)C1 (stereo not drawn)	1.1	-27.0	64.2	1.2	-12.6	-22.6
COCCNC(=O)C1CC(c2cccc(OC)c2)=NO1 (stereo not drawn)	0.9	-8.8	0.1	1.1	6.6	-11.0
CC(Oc1ccccc1Cl)C(=O)/C=C/N(C)C (stereo not drawn)	1	-0.8	1.4	0.9	3.7	8.4
CC(C)CNC(=O)CCCc1c[nH]c2ccccc12	0.4	·	·	2.1*	63.3*	-113.6
Brc1ccc2[nH]c3c(N4CCc5ccccc5C4)ncnc3c2c1	0.9	74.6*	-0.4	0.1	5.9	92.3*
CCOc1ccc(NCc2ccccc2OCc2cccc(F)c2)cc1	·	-13.2	2.0	·	·	·
CC(C)(C)c1ccc(OCC(=O)NCc2ccco2)c(Br)c1	0.5	8.4	3.9	0.2	45.6	76.3*
COc1ccc2occ(C(C)=O)c2c1	0.8	-15.2	-3.0	1	15.7	3.2
CSC1=C(C#N)C(c2ccccc2Cl)C2=C(N1)c1ccccc1C2=O (stereo not drawn)	0.5	·	·	0.5	53.4*	47.3
CC(=O)Oc1ccc(N2C(=O)C3C4C=CC(CO)(O4)C3C2=O)cc1 (stereo not drawn)	1.2	33.2	1.3	1.3	-16.0	-33.0
